Bioassay records deposited in PubChem by The Scripps Research Institute Molecular Screening Center.
Most compounds without a hit are left out; they make up all but 3.5% or so of the library.
GPR151 ag – activators of human GPR151 | Q8TDV0 | PathHunter beta-arrestin GPR151 cells, luminescence | activation, % at 11.2 µM | 1% of 650,000 active; in the data active = activation above about 4.9%;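 note: 0% = median of compound wells and 100% = cells with positive control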
TEAD-YAP block – TEAD-YAP interaction inhibition; 1.4% of 640,000 active; HEK-TIYL cells, TEAD-Gal4/YAP UAS-luciferase luminescence; inhibition, % at 9.12 µM; AID 1259422; in the data active = inhibition above about 32%;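 note: 0% = median of test compound wells and 100% = reference inhibitor wells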
MITF inh – human MITF inhibition, primary screen. inhibition, % at 2.6 µM. AID 1259374. 0.91% of 650,000 active. AlphaScreen MITF homodimerization, bead proximity signal. O75030; in the data active = inhibition above about 50%;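 note: 0% = vehicle wells with protein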
Target sequence (O75030 whole entry, looked up): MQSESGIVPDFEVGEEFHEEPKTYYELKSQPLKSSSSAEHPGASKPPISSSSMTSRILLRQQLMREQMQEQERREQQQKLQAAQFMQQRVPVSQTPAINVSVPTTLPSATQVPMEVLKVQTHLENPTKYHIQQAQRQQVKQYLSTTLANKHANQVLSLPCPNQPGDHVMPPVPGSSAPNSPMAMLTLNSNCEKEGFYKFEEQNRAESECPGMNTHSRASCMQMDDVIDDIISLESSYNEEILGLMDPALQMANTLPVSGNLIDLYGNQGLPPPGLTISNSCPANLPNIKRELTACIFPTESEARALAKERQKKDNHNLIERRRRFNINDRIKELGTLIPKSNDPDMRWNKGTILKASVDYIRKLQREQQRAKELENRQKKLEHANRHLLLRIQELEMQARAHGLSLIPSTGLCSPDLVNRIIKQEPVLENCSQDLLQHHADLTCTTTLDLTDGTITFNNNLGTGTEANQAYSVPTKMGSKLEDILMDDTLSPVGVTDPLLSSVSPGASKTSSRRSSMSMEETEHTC
FBW7 activator – activators of human E3 ligase FBW7; normalized activity (activation), % at 26.1 µM; AlphaScreen FBW7–phospho-cyclin E peptide binding, activator screen; 0.13% of 650,000 active; Q969H0; in the data active = normalized activity above about 1.9%;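 note: purified mutant Fbw7 with reduced substrate affinity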
* = called active by the depositor; ! = repeats disagree.

SMILES	GPR151 ag	TEAD-YAP block	MITF inh	FBW7 activator
CCOC(=O)c1c(CC(C)C)csc1N1C(=O)c2cccc([N+](=O)[O-])c2C1=O	1	-3	-6	0
CC(C)(C)/C(=C\c1nc2ccccc2[nH]c1=O)NN	-6	81*	3	0
COc1ccc(C2(CC(=O)N3CCCC(O)C3)CC(=O)N(CCC(C)C)C2=O)cc1 (stereo not given)	-1	5	3	0
Cc1ccc(C)c(S(=O)(=O)N2CCN3C(=O)[C@@H]4CSCN4C(=O)[C@H]3C2)c1	-1	-2	-18	0
CN(C)c1ccc(NC(=O)c2cccs2)cc1	-7	-13	6	0
COc1ccc(S(=O)(=O)N2CCN(c3ccccc3OC)CC2)cc1Cl	1	1	-10	0
CN1CCN(C(=S)C(=O)NCc2ccc3c(c2)OCO3)CC1	2	5	-6	0
CCS(=O)(=O)c1ncc(Cl)c(C(=O)Nc2ccc(C)c(C)c2)n1	-2	35*	-5	0
COc1ccc2cc(CN(CC3CCCO3)C(=O)Nc3ccccc3OC)c(=O)[nH]c2c1 (stereo not given)	-1	54*	2	0
NC(=O)c1oc2ccccc2c1NC(=O)CCOc1ccccc1	0	14	7	0
Cc1cc(C2C(=O)c3ccccc3C2=O)nc2ccccc12	0	49*	-9	0
COc1ccc(CCNC(=O)CCCCCn2c(SCC(=O)NCCc3ccccc3)nc3cc4c(cc3c2=O)OCO4)cc1OC	1	-2	8	0
COc1ccc(CCNC(=O)Nc2ccc3c(c2)CCCN3C(=O)C2CC2)cc1	0	18	-10	0
N#CC1=C(N)Oc2cc(N)ccc2C1c1ccc(C(F)(F)F)cc1 (stereo not given)	0	6	10	0
Nc1nc2ccc(Oc3ccc4nc(N)sc4c3)cc2s1	1	33*	16	0
Cc1ccc(NC(=O)Nc2cc(C)ccn2)cc1	0	-26	4	0
CCOc1ccccc1-c1cc(C(=O)N/N=C(/C)c2ccccc2)[nH]n1	0	50*	9	0
Cc1ccc(S(=O)(=O)NCCSC2CCCCC2)cc1[N+](=O)[O-]	-1	6	-6	0
Cc1ccc2c(c1)cc1c(=O)n(CC(=O)NCCCN3CCCCCC3)nc(C)n12	-1	4	-136	0
CCCN1CCN(c2cc(Nc3cccc(OC)c3)c3c4c(onc24)-c2ccccc2C3=O)CC1	2	6	61*	0
O=C(Nc1cccc(Cl)c1Cl)c1cc(S(=O)(=O)NCc2ccccc2Cl)ccc1F	0	-6	16	0
CCOc1ccc(Nc2c(-c3ccccc3)c(=O)c2=O)cc1	-2	60*	20	0
O=C(NNC(=O)c1nn(-c2ccc(Cl)cc2)cc1O)c1ccc2ccccc2n1	-2	65*	69*	-1
CC(=O)n1c(=O)n(C(C)=O)c2ccccc21	0	-1	11	1
COc1ccc(/C=N/NC(=O)c2cc(O)c(O)c(O)c2)cc1Cn1cnc([N+](=O)[O-])n1	-1	5	97*	0
SMILES	GPR151 ag	TEAD-YAP block	MITF inh	FBW7 activator
O=S1(=O)NC(=NC(c2ccccc2)c2ccccc2)c2ccccc21	0	3	0	0
CN(C)CCOCCOc1cccc(Oc2ccccc2)c1	2	-9	51	0
O=C(Nc1cc(Oc2ccc(F)cc2)cc([N+](=O)[O-])c1)c1ccc(Br)cc1	0	6	4	1
COc1cccc(/C=N/NC(=O)c2cc(O)c(O)c(O)c2)c1O	-2	8	46	0
Cc1ccccc1OCCCn1cc(C=C2C(=O)N(C)C(=O)N(C)C2=O)c2ccccc21	-2	34*	-7	0
COc1ccc(C(=O)NC(=S)Nc2cccc(NC(=O)c3ccco3)c2)cc1	-1	33*	9	0
O=C(CSc1nnnn1-c1ccc(F)cc1F)Nc1ccc2c(c1)OCCO2	-1	38*	3	0
COc1cccc(OC)c1C(=O)Nc1ccc(-c2cn3c(C)csc3n2)cc1	2	38*	-22	0
COC(=O)c1ccc(C(=O)OC)c(S(=O)(=O)Nc2cc(OC)c(Cl)cc2OC)c1	-2	45*	10	0
COc1cc(NC(=O)c2ccc3nc(Nc4ccccn4)sc3c2)cc(OC)c1OC	-3	32*	-3	0
CCN1/C(=C/c2ccc3cc(NC(C)=O)ccc3[n+]2CC)Sc2ccccc21	0	52*	6	-1
COc1cc(OC)c(NC(=O)c2sc3nc(C)nc(N4CCCCC4)c3c2C)cc1Cl	0	13	8	0
Cc1nnc2c(NC3CC3)nc3ccccc3n12	0	0	3	0
Cc1ccc(-c2cnc(SCC(=O)N3CCCC3)n2C)cc1	-1	58*	-17	0
O=C(c1ccc(S(=O)(=O)c2cccc(Cl)c2)c([N+](=O)[O-])c1)N1CCOCC1	2	32*	0	0
Cn1c(SCC(=O)N2CCCC2)nnc1-c1ccccc1O	-1	58*	24	0
CC(=O)NC1CCN(C(=O)Nc2ccccc2)CC1	4	7	15	2.1*
COc1cccc(N/C(N)=N/c2nc(C)cc(C)n2)c1	1	53*	-22	0
COc1ccc(N(C(C)C(=O)Nc2ccc(F)cc2)S(C)(=O)=O)cc1 (stereo not given)	-1	-5	-14	0
CCCc1cc(=O)[nH]c(SCC(=O)Nc2ccccc2Cl)n1	4	12	0	0
O=C(O)c1ccccc1C(=O)Nc1ccc(Oc2cccc3ccccc23)cc1	2	82*	10	0
O=C(c1ccc(O)c([N+](=O)[O-])c1)c1ccc(O)c([N+](=O)[O-])c1	-1	0	36	0
CC1=C(C(=O)Nc2ccccc2Cl)C(c2ccc(C)cc2)NC(=O)N1 (stereo not given)	0	0	2	0
Cc1ccc(Cc2cnc(NC(=O)CCc3ccc(C)o3)s2)cc1	1	67*	0	0
CCN1CCN(C(c2cccnc2)c2ccc3cccnc3c2O)CC1 (stereo not given)	-1	15	68*	0
SMILES	GPR151 ag	TEAD-YAP block	MITF inh	FBW7 activator
O=C1/C(=C/c2ccncc2)CCC/C1=C\c1ccncc1	0	59*	-2	0
CCN(CC)S(=O)(=O)c1cccc(C(=O)Oc2cccc(NC(=O)c3ccc(OC)cc3)c2)c1	-2	66*	-4	0
CCN(CC)C(=O)C1CCCN(c2nc(Nc3ccccc3)c3[nH]cnc3n2)C1 (stereo not given)	3	48*	0	0
CSc1nsc(N/N=C/c2ccccc2)c1C#N	2	-19	5	0
COc1ccc(OC)c(CC(=O)N2CCc3nc(N4CCCCC4)[nH]c(=O)c3C2)c1	1	50*	-2	0
OCCC1CCCCN1c1ccnc2c(-c3ccccc3)cnn12 (stereo not given)	0	89*	9	0
O=C(NCCC1=CCCCC1)c1cccnc1SCc1cccc(Br)c1	1	-3	5	0
Cc1nc2sccn2c1C(=O)N1CCN(c2cccc(C(F)(F)F)c2)CC1	-1	58*	14	1
COC(=O)COc1ccc(/C=C(/C#N)c2nc3ccc(OC)cc3[nH]2)cc1Br	0	-38	-8	0
CN1CCN(c2ncn(-c3ccc(Nc4nccc(-c5cc(C#N)cc(N6CCC(O)CC6)c5)n4)cc3)n2)CC1	-1	42*	3	0
